This is an account of results in ChEMBL document CHEMBL4513216, “Probing the Open Global Health Chemical Diversity Library for Multistage-Active Starting Points for Next-Generation Antimalarials” (ACS Infect Dis, 2020).

The campaign covered roughly 68,000 compounds. About 2,700 (4%) showed an effect of 50% or more. This is one part of a sample in which strong results are shown more often than they occur.

This test relates to Plasmodium berghei. Kind of test: Screen against P. berghei liver stage (PbLuc), transformed with Luciferase, at 2uM. Format: functional, HepG2. The note with it: tested at 2 uM.
For the compound `Cc1nc(CN2CCC3(CC2)CC(=O)N(C)c2ccccc23)cs1`, the INHIBITION turned out to be 9.8%.

Regarding `CCN(C)C[C@@H]1CN(C(=O)c2cc(-c3ccc(F)cc3)n[nH]2)C[C@@H]1CO`, the INHIBITION is reported as 54.49%.

Regarding `Cc1nnc(NC(=O)NCc2ccc(F)cc2)s1`, the INHIBITION was determined as -12.41%.

In the case of `CN1CCN(C)C2(CCN(Cc3ccsc3)CC2)C1=O`, the INHIBITION was found to be 59.5%.

`CC(=O)N1CCOC(c2cncc(CCC(=O)N(C)C)n2)C1` (configuration not stated): the INHIBITION is given as -26.69%.

For `CC(C)NC(=O)C1CN(C(=O)Nc2ccccc2)CC12CCOCC2` (configuration not stated), the INHIBITION amounted to 47.1%.

As to `O=C(Cn1cccn1)Nc1ccc(N2CCOCC2)cc1`, the INHIBITION is given as 45.12%.

Consider `CCNC(=O)[C@@H]1CCCN1[C@@H](C(=O)NC)C1CC1`, for which the INHIBITION is reported as 54.01%.

For the compound `CC1(C)CC(C(=O)N2CCC3(CCC(=O)N(C4CC4)C3)CC2)CCO1` (configuration not stated), the INHIBITION is reported as -29.52%.

For the compound `Cc1cnc(CN(C)C2CCN(CC(=O)Nc3c(C)n[nH]c3C)C2)o1` (configuration not stated), the INHIBITION is given as 36.65%.

For the compound `CN1CCC(N(CCc2ccccc2)C(=O)COCC2CCCO2)CC1` (configuration not stated), the INHIBITION is 42.79%.

With `CSc1ccsc1C(=O)NC(C)c1ccc2c(c1)CCC(=O)N2` (configuration not stated), the INHIBITION was 0.48%.

Take `CCN(CC1CCOC1)C(=O)c1cccnc1N1CCOCC1` (configuration not stated): the INHIBITION was 53.03%.

In the case of `Cc1csc(CN2CC[C@H]3C[C@H](c4nc(C)no4)O[C@@H]3C2)n1`, the INHIBITION is recorded as 18.32%.

For the compound `CN(Cc1ccc(C(=O)Nc2sccc2C#N)cc1)Cc1ccno1`, the INHIBITION was 26.74%.

As for `CSCc1noc(CN2CC(Cc3ccccc3)CC2=O)n1` (configuration not stated), the INHIBITION was 6.75%.

Take `CC1=C[C@@H](CC#N)[C@H](C(C)C)C[C@H]1CC(=O)N1CCN(CCO)CC1`: the INHIBITION is reported as -3.1%.

Regarding `CN(CCC(O)c1ccccc1)c1cc(N2CCOCC2)ncn1` (configuration not stated), the INHIBITION is -3.38%.

`CN1CCN(C)C2(CCN(Cc3ccc(C4CCCCO4)o3)CC2)C1` (configuration not stated): the INHIBITION was -6.27%.

On to `Cn1ccnc1SCCNC1CCN(c2nc3ccccc3s2)CC1`, for which the INHIBITION is reported as -11.8%.

Turning to `Cc1ccc(C)n1-c1ccsc1C(=O)NCC(=O)N1CCCC1`, the INHIBITION is listed as 36.34%.

As to `Cc1cccc(NC(=O)CCC(=O)NCC(=O)c2ccccc2F)c1`, the INHIBITION is recorded as 22.31%.

Take `CCn1cncc1CN(Cc1ccc(OC)cc1OC)CC1CCCO1` (configuration not stated): the INHIBITION turned out to be 33.64%.

For the compound `O=C([C@H]1COC[C@H]2CN(C3CCOCC3)C[C@H]21)N1CCCO1`, the INHIBITION is listed as -17.39%.

For `Cn1nccc1-c1ccc2nc(C3CCNCC3)nn2c1`, the INHIBITION came out at 39.51%.

`CCn1cc(CN2CCCC(c3[nH]ncc3-c3ccc(C)cc3)C2)cn1` (configuration not stated): the INHIBITION was -20.72%.

`CCCC(=O)Nc1ccc(CC(=O)N(CC)CC2CCCCO2)cc1` (configuration not stated): the INHIBITION is reported as -5.44%.

Take `CCc1ncc(C(=O)NCC2CCN(Cc3ccncc3)CC2)cn1`: the INHIBITION stood at -6.29%.

For the compound `CC(=O)N1CCO[C@@H]2CN(S(=O)(=O)c3cccnc3)C[C@@H]2C1`, the INHIBITION was -37.03%.

Take `Cn1cnnc1C1CCCN(C(=O)NCc2cc[nH]n2)C1` (configuration not stated): the INHIBITION is on record as 28.65%.

`Cc1cccc2c1ccn2CCC(=O)Nc1c2c(nn1C)CSC2`: the INHIBITION worked out at 13.65%.

Take `COCCN1CCc2cc(C(=O)NC(C)C)c(NCC(C)C)nc2CC1`: the INHIBITION is on record as 42.15%.

In the case of `COCCCN1C(=O)CC[C@H]2CN(Cc3ncc[nH]3)CC[C@H]21`, the INHIBITION came to 50.59%.

On to `Cc1cc(-c2nccn2CCN2CCCCC2CO)oc1C` (configuration not stated), for which the INHIBITION is listed as 47.04%.

Regarding `CCc1ccsc1C(=O)N(C)CCc1ccncc1`, the INHIBITION is 70.66%.

`CCC(=O)NCC(=O)NC(C)c1ccc(OCCC(C)C)cc1` (configuration not stated): the INHIBITION is -14.65%.

Take `CCc1nnc(CN(CC)C(=O)C2CC(=O)N(C(C)(C)C)C2)o1` (configuration not stated): the INHIBITION was 50.86%.

With `CN(C)CCOc1ccc(N(C)S(=O)(=O)c2cnn(C)c2)cc1`, the INHIBITION stood at 57.68%.

On to `O=S1(=O)CCC(n2nc(COc3ccccc3)nc2-c2cnccn2)C1` (configuration not stated), for which the INHIBITION is reported as -5.42%.

Turning to `CCN1C(=O)CCCC12CCCN(C(=O)c1cc(C)oc1C)C2` (configuration not stated), the INHIBITION was determined as 19.09%.

For the compound `CNS(=O)(=O)c1cc(C(=O)N(C)Cc2sccc2C)c(C)o1`, the INHIBITION was 10.48%.

Take `Cc1cccc(C(=O)NCc2ccc(CS(N)(=O)=O)cc2)n1`: the INHIBITION is listed as -45.83%.

Take `O=S(=O)(c1ccc(F)cc1)n1cc(Cl)cn1`: the INHIBITION was -0.9%.

Consider `CNc1cc(C)nc(C2COCCN2Cc2csc(C)n2)n1` (configuration not stated), for which the INHIBITION came to 52.03%.

On to `CSc1ccc(-c2noc(CN(Cc3ccccc3)C(C)C)n2)cc1`, for which the INHIBITION is listed as 28.97%.

As for `OC(CNCc1nnc2ccccn12)c1ccc2c(c1)OCO2` (configuration not stated), the INHIBITION turned out to be 31.54%.

Regarding `COC(=O)c1ccc(CNCc2cn(C)nc2C)cc1`, the INHIBITION is recorded as 14.26%.

As to `CN(C)C(=O)N1CCN(CCn2nc3ccccn3c2=O)CC1`, the INHIBITION is recorded as 50.32%.

On to `Cc1ncc(-c2ccnc(SCCN(C)C)n2)c(-c2ccco2)n1`, for which the INHIBITION is given as 8.77%.

`CCc1n[nH]c(NC(=O)c2ccc(Cl)cn2)c1Br`: the INHIBITION is -3.87%.

With `CCc1cnc(N2CCCOC(CN3CCCC3)C2)nc1` (configuration not stated), the INHIBITION was -30.18%.

As for `Cc1cccc(-c2nc(C)nn2CC(=O)NCC(C)C)c1`, the INHIBITION is recorded as -9.49%.

Take `Cc1ccc(S(=O)(=O)NC(=O)CCC(F)(F)F)cc1N(C)C`: the INHIBITION is reported as 3.39%.

Turning to `O=C(Nc1ccc(Cl)cc1C(=O)NCCN1CCOCC1)c1ccco1`, the INHIBITION is listed as 60.47%.

As for `CC(=O)N1CCC2(CC1)CN(C(=O)c1cccc3[nH]ccc13)C2`, the INHIBITION is listed as 57.92%.

As to `CS(=O)(=O)c1ccccc1N[C@@H]1c2ccccc2C[C@@H]1O`, the INHIBITION came out at 54.29%.

Turning to `Cc1noc2ncc(C(=O)N3CCCC3c3ccncc3)cc12` (configuration not stated), the INHIBITION is listed as -52.51%.

Regarding `O=C(NCc1ccc(OCC2CC2)nc1)C1COc2ccccc2O1` (configuration not stated), the INHIBITION is given as 2.21%.

Consider `CCN1C(=O)C(c2ccccc2)CC12CCN(CCO)CC2` (configuration not stated), for which the INHIBITION was 21.06%.

Consider `CN(C)c1nccc(N2CCO[C@H]3CN(Cc4nccn4C)C[C@H]32)n1`, for which the INHIBITION was 11.6%.

As for `CCC(C(=O)NCC1=CCCN(C)C1)c1ccccc1` (configuration not stated), the INHIBITION is recorded as -52.88%.

As to `O=C(c1ccccn1)N1CCCC(c2nccn2CC2CCC2)C1` (configuration not stated), the INHIBITION is 14.41%.

`CNC(=O)C1CCN(Cc2cc3c(cc2O)CCC3)CC1`: the INHIBITION came out at -23.73%.

For `COCC(=O)NC1CC2(CCN(Cc3ccco3)CC2)c2ccccc21` (configuration not stated), the INHIBITION was -40.39%.

On to `O=C1CCC(c2nc(C3CCNCC3)no2)N1` (configuration not stated), for which the INHIBITION is given as -6.77%.

In the case of `Cc1ccc(CNC2CC3(CCN(CCO)CC3)c3ccccc32)s1` (configuration not stated), the INHIBITION stood at 47.05%.

Regarding `CC(C)COCCCNC(=O)c1cccnc1N1CCOCC1`, the INHIBITION is recorded as -32.12%.
